Experimental findings from PubChem BioAssay are described below.

The test system of test [1] is TRPC4 beta (transient receptor potential cation channel C4), mouse. Kind of test: activators of mouse TRPC4 channel, confirmation, cell-based, Fluo4 calcium, HEK293 TRPC4beta/mu-opioid, duplicates, 10 µM (AID 2426;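 active = fluorescence ratio normalized to control raised more than 50% in primary screen plus both repeat runs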;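 also: percent rise of integrated ratio over buffer wells lacking compound which define 0%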). As to conditions: Fluo4 calcium fluorescence, at 10 µM; stronger effect = higher value.
Test [2] deals with transient receptor potential cation channel C4 beta (TRPC4), mouse. The test can be described thus: activators of mouse TRPC4 channel, confirmation, cell-based, second round, Fluo4, HEK293 TRPC4beta/mu-opioid, 1 µM (AID 2461;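 active = primary screen active and over 50% activation in each of two duplicate runs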;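 as to activation: 0% = wells without test compound as baseline of integrated fluorescence ratio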). As to conditions: Fluo4 calcium fluorescence, at 1 µM; stronger effect = higher value.
Test [3] relates to TRPC4 (transient receptor potential cation channel C4 beta), mouse. The test can be described thus: positive allosteric modulators of mouse TRPC4, confirmation, cell-based, second round, Fluo-4, HEK293 TRPC4beta/mu-opioid, 1 µM (AID 2554;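 active = primary screen hit whose fluorescence ratio, in both repeats, exceeds the weak agonist control mean by 3 SD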). As to conditions: DAMGO EC20, Fluo-4 calcium flux, at 1 µM; stronger effect = higher value. In general terms: A change in cytosolic calcium serves as a functional read-out for many receptors and channels.

Test [4] deals with TRPC4 beta (transient receptor potential cation channel C4), mouse. Kind of test: positive allosteric modulators of mouse TRPC4, confirmation, cell-based, Fluo-4, HEK293 TRPC4beta/mu-opioid (AID 2555;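 active = primary screen hit whose calcium fluorescence ratio, in both repeats, exceeds the weak agonist control mean by 3 SD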). As to conditions: DAMGO EC20, Fluo-4 calcium flux, at 10 µM; stronger effect = higher value.
Test [5] addresses Short transient receptor potential channel 4 (Mus musculus) (UniProt Q9QUQ5). The test can be described thus: inhibitors of mouse TRPC4 channel, confirmation, cell-based, Fluo4, HEK293 TRPC4beta/mu-opioid (AID 2636). As to conditions: DAMGO, Fluo4 calcium flux, at 10 µM; stronger effect = higher value.
Test [6] shares this target. The test can be described thus: inhibitors of mouse TRPC4 channel, confirmation, cell-based, second round, Fluo4, HEK293 TRPC4beta/mu-opioid, 1 µM (AID 2637;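 active = calcium signal ratio cut to more than 3 SD under the fully stimulated control mean yet still positive, in both repeats and the primary screen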). As to conditions: Fluo4 calcium flux, DAMGO, at 1 µM; stronger effect = higher value.
For test [7] the target is unchanged. Kind of test: TRPC4 positive allosteric modulators, dose response, cell-based, HEK293 TRPC4/mu-opioid, Fluo-4 calcium, EC20 DAMGO (AID 434941;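 active = earlier screen potentiator hit that boosts the TRPC4 ion channel at some dose, with a dose response; inactive = no potentiation, no dose response, or not a prior hit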;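 also: calcium entry triggered by an EC20 dose of DAMGO at the co-expressed mu-opioid receptor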). As to conditions: HEK293 TRPC4/mu-opioid cells, Fluo-4 calcium fluorescence; series mostly up to 20 µM.
Test [8] has the same target. Kind of test: mouse TRPC4 channel inhibitors, dose response, cell-based, HEK293 TRPC4/mu-opioid, Fluo-4 calcium (AID 434942;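 active = primary screen inhibitor hit that blocks the TRPC4 channel at some tested dose, yielding a dose curve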). As to conditions: HEK293 TRPC4/mu-opioid cells, DAMGO-evoked Fluo-4 calcium ratio; series mostly up to 20 µM.
The target of test [9] is Short transient receptor potential channel 6 (Mus musculus) (UniProt Q61143). Kind of test: inhibition of mouse TRPC6 channel, confirmation, selectivity assay for TRPC4 inhibitor project, cell-based, HEK293, membrane potential dye, duplicate (AID 434948;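 active = active in primary screen and both duplicates, each dropping signal beyond three positive-control SD with fluorescence still positive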). As to conditions: HEK293 TRPC6, membrane potential dye fluorescence, at 10 µM; inhibition: stronger effect = higher value, stimulated with maximal-effect acetylcholine unless noted; outcome: stimulated with maximal-effect acetylcholine unless noted.

For test [10] the target is unchanged. Kind of test: activation of mouse TRPC6 channel, confirmation, selectivity assay for TRPC4 activator project, cell-based, HEK293, membrane potential dye, duplicate (AID 434950;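 active = membrane potential signal rise above negative control mean plus 3 SD in both duplicates, also active in the earlier TRPC4 screen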;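 as to activation: 0% = buffer only wells and 100% = acetylcholine maximal-effect wells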). As to conditions: HEK293 TRPC6, membrane potential fluorescence, at 10 µM; stronger effect = higher value.
For test [11] the target is unchanged. The test can be described thus: TRPC6 potentiation by TRPC4 potentiator hits, confirmation, selectivity assay for TRPC4 potentiator project, HEK293 cells, membrane potential dye, duplicate (AID 434952;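 active = compound raising the membrane signal above positive-control mean plus 3 SD in both repeats, and a primary screen hit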). As to conditions: HEK293 TRPC6, membrane potential dye fluorescence, at 10 µM; maximal acetylcholine added after compound unless noted.
In test [12] the target is Short transient receptor potential channel 4 (Mus musculus) (UniProt Q9QUQ5). The test can be described thus: calcium flux activators in TRPC4/5HT1a cells, counter-screen for TRPC4 activator project, cell-based, second counter screen, HEK293 TRPC4/5HT1a, Fluo-4 (AID 434977;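 active = calcium signal rise above buffer-control mean plus 5 SD in both duplicates, and also a hit in the primary screen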;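 as to activation: plate controls were assay buffer for no effect and maximal serotonin response for full effect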). As to conditions: Fluo-4 calcium flux, at 10 µM; stronger effect = higher value.
The nature of test [13]: calcium flux inhibitors in TRPC4/5HT1a cells, confirmation, counter-screen for TRPC4 inhibitor project, cell-based, second counter screen, HEK293 TRPC4/5HT1a, Fluo-4 (AID 434978;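 active = primary screen active whose calcium signal fell more than 3 SD beyond the full-serotonin control mean in both duplicate plates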;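 also: serotonin given first at submaximal then at maximal dose after compound preincubation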). As to conditions: Fluo-4 calcium flux, at 10 µM; inhibition: stronger effect = higher value, serotonin added to trigger calcium flux unless noted; outcome: serotonin added to trigger calcium flux unless noted.

For test [14], the system named is TRPC4 (mouse), co-expressed with 5HT1a in HEK293. Kind of test: calcium flux potentiators in TRPC4/5HT1a cells, confirmation, counter-screen for TRPC4 potentiator project, cell-based, second counter screen, HEK293 TRPC4/5HT1a, Fluo-4 (AID 434979;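 active = signal rise over 3 SD above mean of control wells given weak agonist, in both repeats and first screen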). As to conditions: Fluo-4 calcium flux, at 10 µM; outcome: serotonin added at its EC20 dose unless noted; potentiation: stronger effect = higher value, serotonin added at its EC20 dose unless noted.

Test [15] is described as follows: calcium flux activation in mu-opioid HEK293 cells, confirmation, counter-screen for TRPC4 activator project, cell-based, HEK293 mu-opioid receptor line (AID 449723;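 active = hit in primary screen, with calcium signal over 5 SD above buffer well mean in both duplicates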;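 also: counter screen cells carry the mu-opioid receptor alone and lack TRPC4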). As to conditions: Fluo-4 calcium fluorescence, at 10 µM; stronger effect = higher value.
Test [16] is described as follows: calcium flux enhancement in mu-opioid HEK293 cells, confirmation, counter-screen for TRPC4 allosteric potentiator project, cell-based, HEK293 mu-opioid receptor line (AID 449724;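 active = calcium signal rise more than 3 SD above the low-dose agonist control mean, in both duplicate plates and the primary screen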;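 also: HEK293 cells carrying mu-opioid receptor only with no TRPC4 channel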). As to conditions: Fluo-4 calcium flux, at 10 µM; compound added before EC20 DAMGO stimulus unless noted.

For some of these results: Measured potencies and affinities stand elsewhere. Activity calls are given as the source filed them.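 The calls were made as follows, unless noted: active = calcium signal cut by more than 3 SD below the full-agonist control yet still positive, in both repeats and the earlier primary screen; inactive = the rest.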

Chain of Short transient receptor potential channel 6 (Mus musculus) (Q61143 whole entry, looked up): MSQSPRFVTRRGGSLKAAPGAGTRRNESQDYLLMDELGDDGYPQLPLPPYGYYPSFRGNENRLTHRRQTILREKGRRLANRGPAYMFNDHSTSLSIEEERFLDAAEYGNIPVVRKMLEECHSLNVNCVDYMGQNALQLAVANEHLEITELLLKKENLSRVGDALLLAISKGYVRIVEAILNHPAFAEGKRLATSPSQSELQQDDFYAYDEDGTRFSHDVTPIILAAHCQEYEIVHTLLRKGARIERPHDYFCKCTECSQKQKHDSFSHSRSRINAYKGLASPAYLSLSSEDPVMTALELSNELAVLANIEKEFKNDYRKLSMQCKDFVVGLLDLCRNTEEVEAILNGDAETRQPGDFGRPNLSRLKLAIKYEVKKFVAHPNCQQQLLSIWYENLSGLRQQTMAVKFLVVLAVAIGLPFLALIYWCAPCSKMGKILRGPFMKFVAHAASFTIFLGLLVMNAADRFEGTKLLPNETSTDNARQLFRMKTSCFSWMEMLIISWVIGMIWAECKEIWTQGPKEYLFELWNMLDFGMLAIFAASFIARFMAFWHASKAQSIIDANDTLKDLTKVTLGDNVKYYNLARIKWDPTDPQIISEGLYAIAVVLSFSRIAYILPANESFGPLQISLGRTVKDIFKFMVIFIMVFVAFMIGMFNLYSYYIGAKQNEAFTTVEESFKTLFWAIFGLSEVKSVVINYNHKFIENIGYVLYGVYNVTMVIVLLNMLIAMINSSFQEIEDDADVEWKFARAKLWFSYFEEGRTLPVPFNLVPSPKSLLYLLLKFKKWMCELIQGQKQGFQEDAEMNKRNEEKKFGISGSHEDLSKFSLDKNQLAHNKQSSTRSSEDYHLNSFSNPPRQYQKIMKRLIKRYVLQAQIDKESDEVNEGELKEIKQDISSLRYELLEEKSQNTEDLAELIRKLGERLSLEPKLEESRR
Chain of Short transient receptor potential channel 4 (Mus musculus) (Q9QUQ5 whole entry, looked up): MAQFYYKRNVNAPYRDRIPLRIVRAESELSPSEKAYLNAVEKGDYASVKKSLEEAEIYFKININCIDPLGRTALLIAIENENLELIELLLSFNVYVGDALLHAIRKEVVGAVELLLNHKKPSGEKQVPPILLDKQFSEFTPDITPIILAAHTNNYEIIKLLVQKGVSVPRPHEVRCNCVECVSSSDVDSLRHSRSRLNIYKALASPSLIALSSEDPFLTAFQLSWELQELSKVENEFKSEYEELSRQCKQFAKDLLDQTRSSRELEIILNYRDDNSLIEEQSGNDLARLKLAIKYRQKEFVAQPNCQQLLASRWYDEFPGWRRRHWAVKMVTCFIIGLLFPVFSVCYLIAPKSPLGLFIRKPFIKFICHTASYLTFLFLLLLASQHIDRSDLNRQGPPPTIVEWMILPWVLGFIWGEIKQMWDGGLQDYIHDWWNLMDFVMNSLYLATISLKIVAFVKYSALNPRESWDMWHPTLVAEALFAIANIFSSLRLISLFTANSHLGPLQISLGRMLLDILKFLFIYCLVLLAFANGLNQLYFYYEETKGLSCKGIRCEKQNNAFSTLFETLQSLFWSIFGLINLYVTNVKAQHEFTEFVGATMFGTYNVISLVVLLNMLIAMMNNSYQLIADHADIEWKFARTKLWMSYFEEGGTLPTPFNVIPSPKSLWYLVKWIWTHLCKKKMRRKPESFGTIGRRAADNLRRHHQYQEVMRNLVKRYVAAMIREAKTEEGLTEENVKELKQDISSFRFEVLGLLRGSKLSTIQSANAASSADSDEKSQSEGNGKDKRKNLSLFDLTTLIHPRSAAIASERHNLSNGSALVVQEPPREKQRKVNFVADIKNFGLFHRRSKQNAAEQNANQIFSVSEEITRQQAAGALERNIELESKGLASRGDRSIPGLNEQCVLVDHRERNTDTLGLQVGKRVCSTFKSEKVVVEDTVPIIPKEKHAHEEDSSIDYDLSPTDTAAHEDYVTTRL

Regarding `COc1cc(C)c(CNCCc2c[nH]c3ccccc23)cc1C`, the activation in test [1] is 165% (active); in test [10], 54.5% (active); in test [12], 74.2% (active); in [15] it was 12.8% (active). Moreover, the outcome in test [2], in [3], in test [4], in test [5], in [6] and in test [7] was inactive. The result in test [8], in test [9], in test [11], in test [13], in [14] and in test [16] was inactive.
`COc1ccc(CNCCc2c[nH]c3ccccc23)c(OC)c1C`: the activation was 151% (active) in test [1], 63.5% (active) in [10] and 13.6% (active) in [12]. Also, the outcome in [2], in test [3], in [4], in [5], in [6] and in test [7] was inactive. In addition, the result in test [8], in test [9], in [11], in [13], in [14] and in test [15] was inactive. Besides, in test [16], the outcome was inactive.
`CCOC(=O)C1(CCc2ccccc2)CCN(Cc2ccc(NC(C)=O)cc2)CC1`: the figures for the activation in test [1], in [2] and in [10] were 83% (active), 90% (active) and 41.5% (active), respectively. The outcome in [3], in test [4], in test [5], in [6], in test [7] and in test [8] was inactive. The outcome in test [9], in test [11], in [12], in test [13], in [14] and in test [15] was inactive. Besides, the outcome in test [16] was inactive.
As for `CC[C@@H](CO)NC(=O)[C@@H]1C=C2c3cccc4c3c(cn4C)C[C@H]2N(C)C1`, the values for the activation in test [1], in test [2] and in test [12] were 107% (active), 57% (active) and 147% (active), respectively. Further, the result in test [3], in test [4], in test [5], in test [6], in test [7] and in test [8] was inactive. Further, the molecule was classed as inactive in test [10] and in test [15]. The outcome in test [9], in test [11], in [13], in test [14] and in test [16] was “inactive [setting not given]” each time.
With `CCN1CCN(Cc2cc(Br)cc(Br)c2O)CC1`, the activation in test [1] was 221% (active); in test [2] it was 133% (active); in [10] it was 38.5% (active); in test [12], 70.3% (active). The result in test [3], in test [4], in [5], in test [6], in test [7] and in test [8] was inactive. Also, the result in [9], in test [11], in test [13], in test [14], in test [15] and in test [16] was inactive.
As to `NC(N)=N/N=C/c1ccc(N(c2ccccc2)c2ccccc2)cc1`, the results for the activation in [1], in test [12] and in [15] were 60% (active), 48.2% (active) and 20.3% (active), respectively. The result in test [2], in test [3], in test [4], in [5], in [6] and in [7] was inactive. For the same molecule, the result in [8], in test [9], in test [10], in test [11], in [13] and in test [14] was inactive. Besides, the result in test [16] was inactive.
In the case of `O=[N+]([O-])c1ccc(N2CCCNCC2)c2ncccc12`, the results for the activation in test [1], in test [2] and in test [12] were 133% (active), 139% (active) and 55.8% (active), respectively. Besides, the outcome in test [3], in test [4], in [5], in test [6], in test [7] and in test [8] was inactive. For the same molecule, the call in test [9], in [10], in [11], in test [13], in test [14] and in test [15] was inactive. Besides, the result in test [16] was inactive.
In the case of `COc1ccc(C(CNC(=O)c2ccc3c(c2)CCC3)N(C)C)cc1` (stereo not drawn), the activation in test [1] is 237% (active); in [2], 142% (active); in test [10], 76.5% (active); in [15], 12.1% (active). Also, the result in [3], in test [4], in test [5], in [6], in test [7] and in [8] was inactive. The result in test [9], in test [11], in test [12], in [13], in [14] and in [16] was inactive.
With `CC(N)Cc1c[nH]c2cc3c(cc12)OCCO3` (stereo not drawn), the activation in [1] is 195% (active); in [2], 60% (active); in test [12], 107% (active). Further, the result in test [3], in test [4], in test [5], in [6], in [7] and in test [8] was inactive. Moreover, the call in [10] and in [15] was inactive. The outcome in [9], in [11], in test [13], in [14] and in [16] was “inactive [setting not given]” in each case.
For the molecule `COc1ccc2c(c1O)C13CCN(C)C(C2)C1CCC(=O)C3` (stereo not drawn), the activation in test [1] is 82% (active); in [2], 96% (active); in test [10] it was 27.5% (active). The outcome in test [3], in test [4], in test [5], in [6], in [7] and in [8] was inactive. Also, the outcome in test [12] and in test [15] was inactive. Moreover, the outcome in test [9], in [11], in test [13], in test [14] and in test [16] was “inactive [setting not given]” each time.
Turning to `COc1ccc2c(c1O)[C@]13CCN(C)[C@H](C2)[C@@H]1CCC(=O)C3`, the activation in test [1] is 82% (active); in test [2], 99% (active); in test [10] it was 29.5% (active). Besides, the result in test [3], in test [4], in [5], in test [6], in [7] and in [8] was inactive. The result in [12] and in [15] was inactive. Moreover, the outcome in [9], in test [11], in [13], in test [14] and in test [16] was “inactive [setting not given]” each time.
For `Cn1c(N2CCNCC2)nc2ccccc21`, the activation in test [1] is 117% (active); in test [2] it was 92% (active); in test [10] it was 31.5% (active); in test [12], 34.7% (active). The outcome in test [3], in test [4], in test [5], in [6], in [7] and in test [8] was inactive. For the same molecule, the molecule was called inactive in test [9], in test [11], in [13], in test [14], in test [15] and in test [16].
`CNCCc1nc(N)n[nH]1`: the values for the activation in [1], in [2] and in [12] were 160% (active), 172% (active) and 146% (active), respectively. The outcome in test [3], in test [4], in test [5], in test [6], in test [7] and in test [8] was inactive. Further, the outcome in [9], in test [10], in test [11], in test [13], in test [14] and in test [15] was inactive. Moreover, the result in [16] was inactive.
